KB-V1 MDR tox – KB-V1 MDR subline cytotoxicity; 400,000 compounds, 3.4% hits; Potency, µM (highest dose often 46.1 µM), most hits filed as cytotoxic; KB-V1 MDR cells viability, CellTiter-Glo, 72 h; also: nearly all actives have a fitted effect of over 60% in size
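Drug-selected KB-V1 cells, grown in DMEM lacking phenol red with 10% FBS, receive compound titrations; after three days at 37 degrees C, surviving cell ATP is quantified by CellTiter-Glo luminescence and responses normalized and curve-fitted.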
TDP1 cell noCPT – qHTS for Inhibitors of human tyrosyl-DNA phosphodiesterase 1 (TDP1): qHTS in cells in absence of CPT. DT40 Tdp1-/- hTDP1 cells, no CPT, ATP luminescence, 48 h. Potency, µM (series often up to 46.2 µM), for inactives: at the top dose activity change, negative = growth inhibition, most hits filed as inhibitors. 420,000 compounds, 15% hits. AID 686978, 2013; also: nearly all actives have a fitted effect of over 55% in size
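Growth of hTDP1-complemented DT40 Tdp1-knockout cells is measured by ATP luminescence after at least 48 hr compound exposure at 37 °C, with DMSO substituting for the 20 nM CPT used in the parallel screen.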
TDP1 cell CPT – growth inhibition of DT40 Tdp1-/-;hTDP1 cells with camptothecin (screen for TDP1 inhibitors). Potency, µM (top dose mostly 46.2 µM), for the others: at the top dose activity change, negative = growth inhibition, actives largely listed as inhibitors. chicken DT40 Tdp1-/-;hTDP1 cells + 20 nM CPT, ATP luminescence, 48 h. 420,000 compounds, 12% hits; also: nearly all actives have a fitted effect of over 55% in size
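Chicken DT40 Tdp1-/- cells stably complemented with human TDP1 were seeded at 400 cells/well in medium containing 20 nM camptothecin, exposed to pin-transferred compounds, and grown at 37 °C for at least 48 hr. Viability was read as ATP luminescence.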
HT1080 IDH1KD tx – kills HT-1080 cells with IDH1 knockdown. HT-1080 IDH1 knockdown viability, ATP luminescence, 48 h. Potency, µM (titrated, usually from 46.1 µM), inactives show at the top dose activity, negative = toxicity, hits mostly cytotoxic. 360,000 compounds, 2% hits;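 also: 0% = DMSO wells and -100% = cell-free medium wells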
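IDH1KD HT-1080 cells, 750/well, RPMI + 5% FBS; compound pinned after 2 h settling; 48 h, 37 °C; CellTiter-Glo luminescence; % activity normalised to DMSO and no-cell wells; curves fitted, classed by r2 and efficacy.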
HT1080-NT tox – kills 2HG-producing HT-1080-NT fibrosarcoma cells. HT-1080-NT fibrosarcoma viability, CellTiter-Glo ATP luminescence, 48 h. Potency, µM (series often up to 46.1 µM), without a hit: top-dose activity, negative = less viability, actives largely listed as cytotoxic. 360,000 compounds, 1.6% hits;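 also: NT is the 2HG producing partner of a matched IDH1 knockdown line; 0% = DMSO-treated cells and -100% = media-only wells without cells; nearly all actives have a fitted effect of over 55% in size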
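Viability of the 2HG-overproducing fibrosarcoma line after 48 hours of compound exposure at 37 degrees C was determined by luminescence with CellTiter-Glo, and concentration-effect curves were then fitted and categorized.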
KB-3-1 tox – kills parental KB-3-1 adenocarcinoma cells; KB-3-1 viability, CellTiter-Glo ATP luminescence, 72 h; Potency, µM (highest dose often 46.1 µM), usual class: cytotoxic; 400,000 compounds, 1.4% hits; AID 1347075; also: nearly all actives have a fitted effect of over 60% in size
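Parental KB-3-1 viability, qHTS format: 72 h compound exposure, 37 °C; CellTiter-Glo; media-only wells and DMSO plates as controls; concentration-effect fits on corrected data.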
Starred values were filed as active, the others as inactive; i = inactive; ? = inconclusive; . = not tested or not shown; [ ] = another dose, or the depositor's remark. Sampled rows, rich in hits. Any-hit rate of the full collection: about 19%. Calls follow the shape of the dose curve; as a rule, active = well fitted curve in the direction sought with a large enough effect; inconclusive = small, poorly fitted or top-dose-only effect, or another doubt; inactive = no such curve, though single readings can be large; an effect the other way counts as inactive or inconclusive. Unless noted, % is scaled to controls: 0 for no effect and ±100 for the full control effect; potency is read from the fitted curve at half-maximal effect.

SMILES | KB-V1 MDR tox | TDP1 cell noCPT | TDP1 cell CPT | HT1080 IDH1KD tx | HT1080-NT tox | KB-3-1 tox
O=[N+]([O-])c1ccc(CN2CCSCC2)cc1 | i | -16% | 7% | 7% | 17% | i
COCCCNc1nc(NCc2cccc(Cl)c2)c2cnn(C)c2n1 | ? | 18µM* | ? | . | . | ?
COc1cccc(NS(=O)(=O)c2ccc3c(c2)N(C)C(=O)CC(=O)N3C)c1 | ? | -17% | -3% | . | . | i
CCOc1ccc(N(CC)C(=O)c2cc3c(s2)-c2ccc(Cl)cc2SC3)cc1 | i | ? | 12µM* | . | . | ?
O=c1cc(N2CCN(c3ccc(F)cc3)CC2)[nH]c(=O)n1-c1cccc(Br)c1 | . | 18µM* | 10µM* | . | . | .
COC(=O)c1ccc(OC)c(Cn2c(=O)n(-c3cccc(Cl)c3)c(=O)c3c4c(sc32)CN(C(C)=O)CC4)c1 | i | -12% | 1% | . | . | i
CC[N+](CC)(CC)c1ccc(/C=C/c2ccc3ccccc3n2)cc1 | i | 0.071µM* | 0.089µM* | . | . | 1.8µM*
C#CCOCCOCCOCCNc1nc(N2CCN(C(=O)CCCCCCCCCCNC(=O)[C@@H](CCC(=O)O)n3cc(CCCCCN)nn3)CC2)nc(N2CCN(C(=O)CCCCCCCCCCNC(=O)[C@H](CO)n3cc(CCCSC)nn3)CC2)n1 | i | -29% | 13µM* | -2% | 2% | i
Cc1ccc(-c2nnc(N3CCOCC3)c3ccccc23)cc1S(=O)(=O)NCC1CCCO1 (stereo not given) | i | 26µM* | ? | 0% | -2% | i
COc1ccc(-n2c(N)c(C(=O)NCc3ccco3)c3nc4ccccc4nc32)c(OC)c1 | i | ? | 23µM* | -18% | -2% | i
CCc1nnc(NC(=O)CSc2nnc3c(C)cc4c(C)ccc(C)c4n23)s1 | i | 4.6µM* | 3.7µM* | 6.5µM* | 5.8µM* | 4.1µM*
CC1=C(C(=O)OCCc2ccccc2)C(c2ccsc2)NC(=O)N1C (stereo not given) | i | -26% | ? | 0% | 2% | i
CCc1ccccc1N(C)C(=O)c1cnc(N2CCOCC2)c2ccccc12 | i | -72% | ? | . | . | i
Cc1ccc(N(Cc2cc3ccc(C)cc3[nH]c2=O)C(=O)c2cccs2)cc1 | i | -15% | -22% | 11% | 16% | i
O=C(CCC(=O)N1CC2CCCN2c2ccccc21)NCc1ccccc1 (stereo not given) | i | ? | ? | . | . | i
CN(C(=O)CN1CCN(c2cc(-c3ccc(-c4ccccc4)cc3)ncn2)CC1)c1ccccc1 | i | ? | 23µM* | 13µM* | 15µM* | ?
CC(C)=CCC/C(C)=C/CNC(=O)C[C@H]1C[C@H](C(=O)N2CCOCC2)[C@@]2(CCC3CCCC3)c3[nH]c4cc(CCC(=O)N(C)C)ccc4c3CCN2C1=O | i | 6.5µM* | 5.8µM* | 0% | -3% | i
Cc1ccc(CNC(=O)Nc2cc(C(=O)NCc3cccc(F)c3)ccc2N2CCCC2)cc1 | i | ? | ? | . | . | ?
Cc1ccc(S(=O)(=O)N(C)C)cc1NC(=S)NC(C)CCC(C)C (stereo not given) | ? | 21µM* | 23µM* | -3% | -6% | i
O=C(O)c1ccn2c(C(=O)c3ccccc3)c(-c3ccccc3)cc2c1 | i | -11% | 0% | ? | -26% | i
Oc1cnn(-c2ccccc2)c1 | i | -23% | ? | -4% | 0% | i
Cc1cc2c(cc3c(SCc4ccc(Cl)cc4)nnc(C)n32)o1 | i | ? | ? | . | . | i
COc1ccc(-n2c(=O)c3c(c4cc(OC)ccc4n3C)n(CC(=O)NCC3CCCO3)c2=O)cc1 (stereo not given) | i | ? | -5% | . | . | i
COc1ccc(C(=O)CC(c2ccccc2)C2C(=O)CCCC2=O)cc1 (stereo not given) | i | 2% | -24% | -4%[9.24 µM] | 0% | i
CCN(CC)CCNC(=O)c1ccc(N2CCCCC2)c(NS(=O)(=O)c2ccc(C)cc2)c1 | ? | 21µM* | 26µM* | ? | ? | ?
SMILES | KB-V1 MDR tox | TDP1 cell noCPT | TDP1 cell CPT | HT1080 IDH1KD tx | HT1080-NT tox | KB-3-1 tox
Cc1ccc(C(=O)c2cc([N+](=O)[O-])ccc2N2CCN(C)CC2)cc1 | 3.7µM* | 5.8µM* | 5.8µM* | 7.3µM* | 10µM* | 5.2µM*
COc1ccc(OC)c(CNC(=O)CSc2c3c(nc4cc(Cl)ccc24)CCCC3)c1 | i | 23µM* | 16µM* | . | . | i
O=C(NCC(=O)N1CCN(S(=O)(=O)/C=C/c2ccccc2)CC1)c1ccc(Cl)cc1 | i | -18% | -22% | -8% | -1% | i
CCn1c(SCc2ccccc2Cl)nc2nc3c(cc2c1=O)CCCC3 | i | 23µM* | 16µM* | -29% | -8% | ?
CC(C)(C)OC(=O)N1CCC(c2c(C(=O)Nc3ccc4c(c3)OCCO4)cnn2-c2ccccc2)CC1 | i | 18µM* | 23µM* | . | . | i
COc1ccc(-n2c(C)c(C(C)=O)c3cc(OC(C)=O)ccc32)cc1 | ? | 7.3µM* | 5.2µM* | 3% | 3% | i
O=C(NC1CCCC1)C(c1ccncc1)N(C(=O)c1csnn1)C1CCCC1 (stereo not given) | i | -1% | 2% | 0% | 1% | i
CCCS(=O)(=O)NC(=O)C1(C)CCN(C(=O)c2ccc(C(=O)OC)cc2)C1 (stereo not given) | i | -15% | 2% | 21% | 24% | i
CCN1CCN(C(c2cccs2)C(C)NS(=O)(=O)c2ccc(Br)cc2)CC1 (stereo not given) | 23µM* | 26µM* | ? | -1% | 0% | i
Cc1nn(-c2ccc(N3CCCCC3)nn2)c(C)c1CCC(=O)NCc1ccc(Cl)cc1 | . | 26µM* | ? | . | . | .
COc1ccc(NC(=O)Nc2ccccc2F)cc1 | 18µM* | 7.9µM* | 8.2µM* | -9% | ? | ?
O=C(Nc1ccccc1Cl)c1cc(S(=O)(=O)N2CCCCC2)ccc1N1CCOCC1 | ? | 23µM* | ? | -2% | -3% | ?
CN(CCCNC(=O)CCC(=O)N1CCOc2ccccc21)Cc1ccccc1 | i | 3% | 5% | -1% | -6% | i
Cc1cc(N)n2nc(-c3ccccc3)c(-c3ccccc3)c2n1 | i | 1.6µM* | 1.5µM* | 8% | 13% | i
Cc1oc2c(c1C(=O)c1ccccc1)C(=O)C(=O)c1ccccc1-2 | i | 1.8µM* | 1.2µM* | 18µM* | 18µM* | ?
CC(C)CNC(=O)C1CCCN(C(=O)NCc2ccccc2)C1 (stereo not given) | i | 7% | 13% | -1% | 6% | i
CC(C)N1CCC(=NNc2ccc(S(=O)(=O)N3CCOCC3)cc2[N+](=O)[O-])CC1 | ? | ? | -21% | 0% | -1% | i
